The source of these data is PubChem BioAssay (NCATS).

Results filed as inconclusive are left out. Values without a mark were called inactive. Active and inactive are the calls of the source. Calls come from the whole dose curve; as a rule, active = well fitted activation curve with a large enough effect in the repeat runs; inconclusive = weak or mixed curves; inactive = flat fitted curve, though single readings scatter.
Potency is the fitted concentration of half-maximal effect.

The experiment can be described thus: qHTS assay for small molecule agonists of the antioxidant response element (ARE) signaling pathway measured by Nrf2-dependant transcriptional activity (AID 720636). For activation: % of control where 0% means no effect. The settings on record: ARE-luc HepG2, Nrf2 luciferase reporter, 16 h; series mostly up to 92.4 µM; activation: at the top concentration. The source says: National Center for Advancing Translational Sciences [NCATS] NIH Chemical Genomics Center [NCGC] U.S. Environmental Protection Agency [EPA] National Institutes of Environmental Health Sciences [NIEHS] National Toxicology Program [NTP] Assay Overview: The antioxidant response element (ARE) signaling pathway plays an important role in the cellular anti-oxidant defense. Exposure to stressors which are exogenous like ionizing radiations, chemicals, U-V light, and endogenous like cell signaling, metabolic processes or inflammation, reactive oxygen species (ROS), can induce oxidative stress in the cells. Oxidative stress has been implicated in the pathogenesis of a variety of diseases ranging from cancer to neurodegeneration. ARE-luc HepG2 cell line (Simmons et al., Current Chemical Genomics, 5:1-12, 2011) has been used for identifying the chemicals that induce oxidative stress. The cell line has an Nrf2-responsive luciferase reporter gene that has been engineered to measure Nrf2-dependant transcriptional activity.
Assay Protocol Summary: For measuring ARE induction; 2,000 ARE-luc HepG2 cells in 5 uL of assay medium containing 1% dialyzed FBS per well were dispensed into white wall/solid bottom 1536-well plates using a Flying Reagent Dispenser (FRD) (Aurora Discovery). The assay plates were incubated for 6 hr at 37 C to allow cell attachment to the well bottom, followed by the transfer of 23 nL compound or DMSO vehicle by a pin tool (Kalypsys). The plates were incubated for 16 hr at 37 C and 5% CO2, followed by the addition of 5 uL of ONE-GloTM luciferase reagent (Promega) into each well using FRD. After 30 min room temperature incubation, plates were read on a ViewLux plate reader (PerkinElmer).
(qHTS replaces the single test concentration by a dilution series.)
As for `CCCCOC(=O)[C@@H](C)Oc1ccc(Oc2ccc(C#N)cc2F)cc1`, the “activation” value is -0.851%.

`CC(C)(C)[C@@H](O)/C(=C\c1ccc(Cl)cc1Cl)n1cncn1`: the “activation” value was -3.57%.

For `C/C(=N\C(N)=O)N(C)Cc1ccc(Cl)nc1`, the “activation” value is 0.217%.

With `CCSC(=O)N(CC)C1CCCCC1`, the “activation” value is -0.924%.

Regarding `OC(c1ccc(Cl)cc1)(c1ccc(Cl)cc1)C(Cl)(Cl)Cl`, the “activation” value is -1.84%.

With `C=CCOC(=O)C(C)(C)OC(=O)c1cc(-n2c(=O)cc(C(F)(F)F)n(C)c2=O)ccc1Cl`, the “activation” value is -1.41%.

For `Oc1ccc(C2(c3ccc(O)cc3)c3ccccc3-c3ccccc32)cc1`, the “activation” value is -4.13%.

Take `CC(Oc1cc(Cl)c(Cl)cc1Cl)C(=O)O` (stereo not given): the “activation” value was 1.39%.

As for `CCCOCC(=Nc1ccc(Cl)cc1C(F)(F)F)n1ccnc1`, the Potency is 61.1 µM (active).

In the case of `N#Cc1c(Cl)c(Cl)c(Cl)c(C#N)c1Cl`, the “activation” value was -5.02%.

As to `CCOP(=S)(OCC)Oc1ccc(S(C)=O)cc1` (stereo not given), the “activation” value was 0.232%.

On to `c1ccc2cc3c(ccc4ccccc43)cc2c1`, for which the Potency was 30.6 µM (active).

Regarding `CO/N=C(/C1=NOCCO1)c1ccccc1Oc1ncnc(Oc2ccccc2Cl)c1F`, the “activation” value is -2.05%.

On to `CNC(=O)O/N=C/C(C)(C)S(C)(=O)=O`, for which the “activation” value is -0.535%.

`CCOP(OCC)OCC`: the “activation” value was -0.555%.

Regarding `CCNc1nc(NCC)nc(SC)n1`, the “activation” value was -0.0983%.

On to `[Ga]#[As]`, for which the “activation” value is 0.724%.

Turning to `COc1cc(Cl)c(OC)cc1Cl`, the “activation” value is -0.614%.

On to `CCN(CC)C(=O)C(C)Oc1cccc2ccccc12` (stereo not given), for which the “activation” value is 0.518%.

In the case of `CC1(C)Cc2cccc(O)c2O1`, the “activation” value was 0.276%.

For `COc1ccc(C(O)(c2cncnc2)C2CC2)cc1` (stereo not given), the “activation” value was -1.01%.

On to `Cc1ccc(O)cc1C`, for which the “activation” value was -1.29%.

As for `CCC[CH2][Sn](=[O])[CH2]CCC`, the “activation” value was -0.364%.

`COc1cc(OC)nc(NC(=O)NS(=O)(=O)c2cc(NC=O)ccc2C(=O)N(C)C)n1`: the “activation” value is 0.601%.

In the case of `C#CCC1=C(C)[C@H](OC(=O)[C@H]2[C@H](C=C(C)C)C2(C)C)CC1=O`, the “activation” value was 1.98%.

As for `CCCCC(O)(Cn1cncn1)c1ccc(Cl)cc1Cl` (stereo not given), the “activation” value is -1.87%.

On to `O=C(O)C(F)(F)C(F)(F)C(F)(F)C(F)(F)C(F)(F)C(F)(F)C(F)(F)C(F)(F)F`, for which the Potency entry was “inactive”.

Take `C/C=C(\C)C(=O)O[C@H]1C[C@@H](OC(C)=O)[C@@]2(C(=O)OC)CO[C@H]3[C@@H](O)[C@@](C)([C@]45O[C@@]4(C)[C@H]4C[C@@H]5O[C@@H]5OC=C[C@@]54O)[C@H]4[C@]1(CO[C@]4(O)C(=O)OC)[C@@H]32`: the “activation” value is 0.251%.

Take `CC(C)C1(C)N=C(c2ncccc2C(=O)O)NC1=O` (stereo not given): the “activation” value was -0.448%.

For `CCOP(=O)(OCC)OC(Cl)C(Cl)(Cl)Cl` (stereo not given), the “activation” value was -0.473%.

For `CC1(C)CC/C(=C\c2ccc(Cl)cc2)C1(O)Cn1cncn1` (stereo not given), the “activation” value was -0.283%.

Consider `CCC/C(=N\OCC)C1=C(O)CC(CC(C)SCC)CC1=O` (stereo not given), for which the “activation” value is 0.956%.

Regarding `Clc1ccc(C(Cl)(Cl)Cl)cc1`, the “activation” value was 2.33%.

In the case of `CCOCn1c(-c2ccc(Cl)cc2)c(C#N)c(Br)c1C(F)(F)F`, the “activation” value was -0.699%.

Take `CC(=NC#N)N(C)Cc1ccc(Cl)nc1`: the “activation” value is -1.03%.

In the case of `CCOP(=O)(OCC)Oc1nc(Cl)c(Cl)cc1Cl`, the “activation” value was 0.0521%.

Take `CC1COC(Cn2cncn2)(c2ccc(Oc3ccc(Cl)cc3)cc2Cl)O1` (stereo not given): the “activation” value is -3.48%.

Turning to `CCOc1nc(NC)nc(NC(=O)NS(=O)(=O)c2ccccc2C(=O)OC)n1`, the “activation” value was -1.11%.

Take `c1cc(OCC2CO2)cc(OCC2CO2)c1` (stereo not given): the “activation” value is 0.968%.

Consider `CCOP(=O)(OCC)OP(=O)(OCC)OCC`, for which the “activation” value is 0.219%.
